L3MBTL1 inh: L3MBTL1 (human) inhibition | Q9Y468 | AlphaScreen L3MBTL1–H3K9me1 peptide binding | Potency, µM (doses to about 57.1 µM), without a hit: at the highest dose activity, negative = inhibition, hits mostly inhibitors | actives 0.66% (n = 230,000) | AID 485360; also: % is scaled to controls: 0 for no effect and ±100 for the full control effect; nearly all actives have a fitted effect of over 60% in size
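Read-out is AlphaScreen signal from streptavidin donor and nickel chelate acceptor beads (10 ug/mL final each) bridging L3MBTL1 (50 nM) and biotinylated K9-monomethylated H3(1-15) peptide (75 nM), after 30 min compound exposure at room temperature.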
JMJD2A Tudor: inhibitors of human JMJD2A Tudor domain | O75164 | AlphaScreen JMJD2A-Tudor / H3K4me3 peptide binding | Potency, µM (titrated, usually from 114 µM), without a hit: at the highest dose activity change, negative = inhibition, usual class: inhibitors | actives 4.4% (n = 390,000) | AID 504339; also: % is scaled to controls: 0 for no effect and ±100 for the full control effect; nearly all actives have a fitted effect of over 50% in size
Target sequence (O75164 whole entry, looked up, the tested form may be a part): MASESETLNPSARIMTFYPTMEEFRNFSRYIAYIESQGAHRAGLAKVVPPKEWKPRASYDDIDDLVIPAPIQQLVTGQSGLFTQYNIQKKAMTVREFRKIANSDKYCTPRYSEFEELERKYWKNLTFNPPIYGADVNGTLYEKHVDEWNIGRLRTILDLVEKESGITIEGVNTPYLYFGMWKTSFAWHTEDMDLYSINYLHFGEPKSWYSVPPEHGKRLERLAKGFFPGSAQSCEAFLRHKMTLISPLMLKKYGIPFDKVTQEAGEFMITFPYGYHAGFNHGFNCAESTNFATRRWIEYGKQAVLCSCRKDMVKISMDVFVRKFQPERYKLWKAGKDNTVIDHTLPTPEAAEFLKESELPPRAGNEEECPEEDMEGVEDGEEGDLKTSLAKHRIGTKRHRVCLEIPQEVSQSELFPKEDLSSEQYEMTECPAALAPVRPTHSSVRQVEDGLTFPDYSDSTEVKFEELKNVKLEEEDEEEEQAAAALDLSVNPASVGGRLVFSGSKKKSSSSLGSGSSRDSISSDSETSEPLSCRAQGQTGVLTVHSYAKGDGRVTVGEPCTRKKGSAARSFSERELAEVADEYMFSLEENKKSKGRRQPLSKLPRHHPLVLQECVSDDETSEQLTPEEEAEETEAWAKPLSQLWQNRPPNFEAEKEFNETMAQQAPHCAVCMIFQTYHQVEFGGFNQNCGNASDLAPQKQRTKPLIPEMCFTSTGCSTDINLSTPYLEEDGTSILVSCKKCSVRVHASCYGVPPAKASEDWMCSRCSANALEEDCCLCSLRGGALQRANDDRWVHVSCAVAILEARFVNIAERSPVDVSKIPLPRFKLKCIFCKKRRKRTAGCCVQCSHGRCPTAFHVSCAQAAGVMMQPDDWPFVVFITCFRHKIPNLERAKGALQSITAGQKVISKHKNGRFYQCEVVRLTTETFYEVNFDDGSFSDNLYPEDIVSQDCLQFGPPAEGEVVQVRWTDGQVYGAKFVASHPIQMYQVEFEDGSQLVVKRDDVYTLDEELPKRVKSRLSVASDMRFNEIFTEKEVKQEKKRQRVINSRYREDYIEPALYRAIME
Sfp PPTase inh: blocks B. subtilis Sfp PPTase activity; Potency, µM, without a hit: largest response in the series, negative = inhibition, hits mostly inhibitors; Biochemical Sfp PPTase activity, qHTS; Q9F4F7; actives 3.5% (n = 310,000);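 also: the enzyme is Sfp with the accession as filed and its product quenches rhodamine fluorescence; 0% = enzyme reaction without inhibitor and -100% = no enzyme wells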
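Buffer: 50 mM Hepes-Na pH 7.6, 10 mM MgCl2, 0.01% Nonidet P-40, 0.01% BSA. Enzyme 15 nM, pre-exposed to compound 15 min; substrates then added and fluorescence change tracked over 30 min.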
BAZ2B block: BAZ2B (human) inhibition | actives 4.4% (n = 360,000) | Potency, µM (top dose mostly 114 µM), without a hit: top-dose activity change, negative = inhibition, most hits filed as inhibitors | AlphaScreen BAZ2B-H3K14Ac peptide displacement | Q9UIF8; also: % is scaled to controls: 0 for no effect and ±100 for the full control effect; nearly all actives have a fitted effect of over 60% in size
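BAZ2B (50 nM) with biotin-H3(5-23)K14Ac peptide (50 nM) in PBS pH 7.4, 0.01% Tween-20, preformed 30 min, then compound 30 min at room temperature; top concentration 110uM. AlphaScreen streptavidin donor/nickel chelate acceptor beads (10 ug/mL final), 20 min dark, signal read.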
G9a block: inhibitors of human histone lysine methyltransferase G9a | Potency, µM (series often up to 102 µM), inactives show at the highest dose activity, negative = inhibition, hits mostly inhibitors | actives 8.8% (n = 350,000) | G9a H3K9 monomethylation, AlphaScreen, 2 h | AID 504332; also: % is scaled to controls: 0 for no effect and ±100 for the full control effect; nearly all actives have a fitted effect of over 75% in size
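G9a (20 nM) was preincubated 15 min with compound, then reacted 2 h at room temperature with 500 nM biotin-H3K9 peptide and 20 µM SAM. Monomethyl-H3K9 detected by AlphaScreen using anti-H3K9me1 antibody.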
HP1b binding inh: HP1-beta chromodomain-methylated histone interaction inhibition | Potency, µM (series often up to 114 µM), inactives show at the highest dose activity change, negative = inhibition, hits mostly inhibitors | AID 540317 | actives 0.56% (n = 390,000) | P83916 | AlphaScreen HP1-beta / biotin-H3K9me3 peptide binding; also: nearly all actives have a fitted effect of over 70% in size
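AlphaScreen: HP1-beta (50 nM) preformed 30 min with biotin-H3(1-18)K9me3 peptide (50 nM) in PBS pH 7.4, 0.01% Tween-20. Compound added for 30 min at RT, then streptavidin donor/nickel chelate acceptor beads (10 ug/mL) for 30 min.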
Numbers without * were called inactive; [ ] = dose if it differs, or a comment. This is a sample that favours compounds with a hit; in the whole collection about 12% have one here. Calls follow the shape of the dose curve; as a rule, active = well fitted curve in the direction sought with a large enough effect; inconclusive = small, poorly fitted or top-dose-only effect, or another doubt; inactive = no such curve, though single readings can be large; an effect the other way counts as inactive or inconclusive. Potency is read from the fitted curve at half-maximal effect.

Screening Cc1ccc(S(=O)(=O)n2nc(-c3ccccc3)nc2NCc2ccc(Cl)cc2)cc1 returned JMJD2A Tudor 12.0%, BAZ2B block 0.3%, G9a block 8.0%[59 µM] and HP1b binding inh 14.2%.
For COc1ccc(NC(=O)CN2CCc3ccccc3C2)cc1S(=O)(=O)N1CCOCC1 the results were L3MBTL1 inh 4.1%, JMJD2A Tudor -18.5%, Sfp PPTase inh 8.1%, BAZ2B block -4.7%, G9a block 25.0%[59 µM] and HP1b binding inh 6.6%.
`N#Cc1c(/N=C/c2ccco2)sc2c1CCCCC2` gave L3MBTL1 inh -24.3%, JMJD2A Tudor -19.4%, Sfp PPTase inh -0.2%, BAZ2B block 35.5µM*, G9a block inconclusive and HP1b binding inh inconclusive.
For COC(=O)c1ccc(N/N=C/c2cc([N+](=O)[O-])cc(OC)c2O)cc1 the results were L3MBTL1 inh -14.9%, JMJD2A Tudor -18.2%, Sfp PPTase inh -15.0%, BAZ2B block -16.0%, G9a block inconclusive and HP1b binding inh 29.0%.
For Cc1cccc(C(c2sc3nc(-c4ccco4)nn3c2O)N2CCOCC2)c1 (stereo not given) the results were JMJD2A Tudor -5.8%, BAZ2B block 0.1%, G9a block 11.7%[59 µM] and HP1b binding inh 29.2%.
Screening COc1ccc(CNc2ccnc(-c3ccc4c(c3)OCO4)n2)c(OC)c1 returned Sfp PPTase inh 44.7µM* and G9a block -30.4%[0.501 µM].
`Cc1onc(-c2c(F)cccc2Cl)c1C(=O)NC(=S)Nc1c(C)n(C)n(-c2ccccc2)c1=O` gave L3MBTL1 inh 6.6%, JMJD2A Tudor -13.7%, Sfp PPTase inh 18.2%, BAZ2B block inconclusive, G9a block 31.6µM* and HP1b binding inh 23.0%.
COCCNC(=O)CCCC(=O)NCCOC was read as L3MBTL1 inh 5.5%, JMJD2A Tudor 25.1µM*, Sfp PPTase inh 7.9%, BAZ2B block 7.7%, G9a block 19.9%[59 µM] and HP1b binding inh 51.1%.
COc1cc(C2C=C(Nc3ccccc3)C(=O)N2c2ccccc2)ccc1O (stereo not given) was read as L3MBTL1 inh -0.3%, JMJD2A Tudor inconclusive, Sfp PPTase inh inconclusive, BAZ2B block inconclusive, G9a block 50.1µM* and HP1b binding inh -2.8%.
For CC(C)NC(=O)C1CCC(Cn2c(=O)c3sccc3n(CC(=O)NCc3ccccc3)c2=O)CC1 (stereo not given) the results were JMJD2A Tudor -13.7%, BAZ2B block -3.2%, G9a block 14.1%[59 µM] and HP1b binding inh 10.5%.
Screening NS(=O)(=O)c1ccc(-c2ccc(/C=C3\SC(=S)N(C4CCS(=O)(=O)C4)C3=O)o2)cc1 (stereo not given) returned JMJD2A Tudor -20.0%, Sfp PPTase inh inconclusive, BAZ2B block -27.7%, G9a block inconclusive and HP1b binding inh 11.6%.
Screening CCN(CC(=O)Nc1ccccc1OC)C(=O)c1ccc2[nH]c3c(c2c1)CC(C)CC3 (stereo not given) returned L3MBTL1 inh -5.0%, JMJD2A Tudor inconclusive, BAZ2B block inconclusive, G9a block -11.9%[12.7 µM] and HP1b binding inh -23.9%.
`Cc1cc[n+](CC(=O)c2ccc(NC(=O)c3ccccc3)cc2)c2ccccc12` gave L3MBTL1 inh -6.4%, JMJD2A Tudor inconclusive, Sfp PPTase inh -6.0%, BAZ2B block inconclusive, G9a block 39.8µM* and HP1b binding inh 13.1%.
`CSc1nc(-c2ccco2)nn1C(=O)c1ccccc1` gave L3MBTL1 inh 1.3%, JMJD2A Tudor -6.1%, Sfp PPTase inh 14.1µM*, BAZ2B block inconclusive, G9a block inconclusive and HP1b binding inh 55.1%.
`COc1ccc(NC(=O)c2oc3ccccc3c2NC(=O)COc2ccc(F)cc2)c(OC)c1` gave JMJD2A Tudor -13.6%, BAZ2B block -30.7%, G9a block 0.8%[59 µM] and HP1b binding inh 10.1%.
Cc1csc2c(=O)sc(NC(=O)c3cccs3)nc12 was read as JMJD2A Tudor -28.3%, Sfp PPTase inh -0.3%, BAZ2B block 50.1µM*, G9a block inconclusive and HP1b binding inh 0.7%.
For O=C(NCCc1ccccc1)C1CCC(=O)N1C1CCCC1 (stereo not given) the results were JMJD2A Tudor -3.1%, Sfp PPTase inh 6.9%, BAZ2B block 7.6%, G9a block -9.8% and HP1b binding inh 21.1%.
`Cn1c(CCCNC(=O)c2ccccc2)nc2ccccc21` gave L3MBTL1 inh 2.6%, JMJD2A Tudor -7.9%, Sfp PPTase inh 1.6%, BAZ2B block -3.4%, G9a block 9.2%[59 µM] and HP1b binding inh 40.2%.
CCOc1ccc(S(=O)(=O)N(CC(=O)N/N=C/c2ccc(-c3ccc([N+](=O)[O-])cc3)o2)c2ccccc2)cc1 was read as L3MBTL1 inh inconclusive, JMJD2A Tudor 28.2µM*, Sfp PPTase inh -20.3%, BAZ2B block 22.4µM*, G9a block 1.58µM* and HP1b binding inh -21.5%.
`Cc1nc2c3ccccc3nc(NNC(=O)CCC(=O)N3CCC(C)CC3)n2n1` gave JMJD2A Tudor -21.4%, Sfp PPTase inh 6.3%, BAZ2B block -20.8%, G9a block 79.4µM* and HP1b binding inh 5.4%[57 µM].
O=c1[nH]c(-c2ccccn2)nc2sc(-c3ccccc3)cc12 was read as L3MBTL1 inh -9.2%, JMJD2A Tudor inconclusive, Sfp PPTase inh 3.98µM*, BAZ2B block 44.7µM*, G9a block 8.91µM* and HP1b binding inh 46.6%.
CCOc1ccccc1CNC(=O)c1cn(-c2ccc(OC)cc2)c(=O)c2ccccc12 was read as JMJD2A Tudor -16.1%, BAZ2B block inconclusive, G9a block inconclusive and HP1b binding inh 18.1%.
Screening c1coc(CNc2nc3nonc3nc2NCc2ccco2)c1 returned JMJD2A Tudor -30.5%[57.1 µM], Sfp PPTase inh 22.4µM*, BAZ2B block -15.2%, G9a block inconclusive and HP1b binding inh -4.7%.
Screening COc1cccc(CNC(=O)Cn2cc3c(n2)-c2c(oc(C(=O)N4CCCC4)c2C)CC3)c1OC returned JMJD2A Tudor -15.8%, BAZ2B block -24.4%, G9a block -32.9%[59 µM] and HP1b binding inh 19.3%.
`Cc1ccc2nc(CSc3nnc(Cc4cccs4)n3C3CCCCC3)cc(=O)n2c1` gave L3MBTL1 inh 0.4%, JMJD2A Tudor -26.7%, Sfp PPTase inh -2.2%, BAZ2B block -1.8%, G9a block inconclusive and HP1b binding inh 45.8%.
COc1cc(NC(=O)CSc2nc3ncccc3o2)cc(OC)c1 was read as JMJD2A Tudor -16.7%, BAZ2B block -8.1%, G9a block 9.8%[59 µM] and HP1b binding inh inconclusive.
CCS(=O)(=O)N1CC(=O)N(c2ccc(Cl)cc2C)C(C)(C(=O)NC2CCCCCC2)C1 (stereo not given) was read as JMJD2A Tudor -3.6%, BAZ2B block 4.0%, G9a block -1.7%[59 µM] and HP1b binding inh 46.6%.
`Cc1ccc2[nH]c(-c3cccc(N)c3)cc2c1` gave L3MBTL1 inh -17.5%, JMJD2A Tudor inconclusive, Sfp PPTase inh 17.9%, BAZ2B block 50.1µM*, G9a block 50.1µM* and HP1b binding inh inconclusive.
